Consider 30 compounds from PubChem BioAssay (Tox21).

Assay [1] can be described thus: qHTS assay to identify small molecule HDAC inhibitors - cell viability counter screen (AID 1259365). Further: series mostly up to about 92 µM; nearly all actives have a fitted effect of over 50% in size. The method in brief: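 After overnight seeding at 1,500 cells per well, wild-type HCT-116 cultures took up compounds in DMSO for 2hr at 37 C. Viable cell content came from luminescence with CellTiter-Glo.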
Background: qHTS replaces the single test concentration by a dilution series.

The nature of assay [2]: qHTS assay to identify small molecule agonists of the sonic hedgehog signaling (Shh) pathway - cell viability counter screen (AID 1259366). Further: nearly all actives have a fitted effect of over 50% in size. The method in brief:
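Same-well cytotoxicity read. Gli1-Luc reporter 3T3 cells; compounds 24hr, 37C/5% CO2; CellTiter-Fluor fluorescence.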

A short description of assay [3]: qHTS assay to identify small molecule antagonists of the sonic hedgehog signaling (Shh) pathway - cell viability counter screen (AID 1259367). Further: nearly all actives have a fitted effect of over 55% in size. The method in brief: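 Cells: 3T3 Gli1-Luc, 2,000/well, 4 hr pre-incubation. Compounds in DMSO, then conditioned medium. Incubation 24 hr, 37C, 5% CO2. CellTiter-Fluor at 23 hr, 1 hr, fluorescence.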
The nature of assay [4]: qHTS assay to identify small molecule agonists of the sonic hedgehog signaling (Shh) pathway (AID 1259368; calls by dose curve;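 further: NIH/3T3-derived 3T3Gli1-Luc cells carrying a stable Gli1-driven firefly luciferase reporter; series mostly up to about 92 µM; nearly all actives have a fitted effect of over 15% in size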). The method in brief: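 3T3Gli1-Luc (NIH/3T3 clone, stable Gli1-Luc); 4 hr pre-incubation, then cpd in DMSO 24 hr, 37 C/5% CO2; luciferase reagent 30 min RT; luminescence.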
The nature of assay [5]: qHTS assay to identify small molecule antagonists of the sonic hedgehog signaling (Shh) pathway (AID 1259369; calls by dose curve; further: nearly all actives have a fitted effect of over 45% in size; further: potency means the concentration at half of the fitted maximal effect). The method in brief: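 3T3Gli1-Luc, conditioned-medium-stimulated, 24hr cpd, 37C/5% CO2; Gli1-driven firefly Luc luminescence after 30min RT with luciferase reagent. Cells plated 4hr before cpd.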
The target of assay [6] is Estrogen receptor beta (Homo sapiens) (UniProt Q92731). Put plainly: qHTS assay to identify small molecule agonists of the estrogen receptor beta (ER-beta) signaling pathway (AID 1259377; active means well fitted activation curve with a large enough effect in the signal ratio in the repeat runs, not every such curve was filed as active; the % refers to the signal ratio). The method in brief:
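Read-out: beta-lactamase FRET fluorescence. Cell line: ER-beta-UAS-bla HEK293T in 2% charcoal-stripped FBS. Exposure: 16 hr at 37C. Substrate step: 2 h at room temperature.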

Assay [7] is described as follows: qHTS assay to identify small molecule agonists of the androgen receptor (AR) signaling pathway in the presence of an antagonist - cell viability counter screen (AID 1259379).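 Further: MDA-kb2 human breast cancer cells carrying an MMTV luciferase reporter; series mostly up to about 92 µM; nearly all actives have a fitted effect of over 25% in size.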 The method in brief:
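Cells: MDA-kb2 (MMTV-luc, AR and GR elements), 3,000/well, 5 hr settle. Added: nilutamide 3.0uM final, then compounds (15 conc.). Incubation: 16 hr, 37C, no CO2. Read-out: CellTiter-Fluor, 1 hr, fluorescence.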

A short description of assay [8]: qHTS assay to identify small molecule agonists of the estrogen receptor beta (ER-beta) signaling pathway - cell viability counter screen (AID 1259380). Further: nearly all actives have a fitted effect of over 30% in size. The method in brief: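 HEK293T ER-beta-UAS-bla; 2% CS-FBS; 6 hr pre-plate, 16 hr cpd at 37C/5% CO2; LiveBLAzer read first, then CellTiter-Glo 30 min RT, luminescence.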
Assay [9] deals with Androgen receptor (Homo sapiens) (UniProt P10275). Put plainly: qHTS assay to identify small molecule agonists of the androgen receptor (AR) signaling pathway in the presence of an antagonist (AID 1259381; calls by dose curve; further: nearly all actives have a fitted effect of over 15% in size). The method in brief:
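MDA-kb2 cells, 3,000/well, rested 5hr at 37C/0% CO2 → nilutamide 3.0uM final or buffer → compounds, 15 conc. → 16hr at 37C → ONE-Glo, 30min RT → luminescence.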

In assay [10] the target is Estrogen receptor beta (Homo sapiens) (UniProt Q92731). Put plainly: qHTS assay to identify small molecule antagonists of the estrogen receptor beta (ER-beta) signaling pathway (AID 1259378; active means well fitted inhibition curve with a large enough effect in the signal ratio in the repeat runs, not every such curve was filed as active; the % refers to the signal ratio). The method in brief:
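Antagonist mode: compounds added to beta-lactamase reporter HEK293T ER-beta-UAS cells stimulated with E2 (1nM final), 16 hr at 37C. LiveBLAzer B/G FRET substrate, 2 hours room temperature, fluorescence read-out.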

SMILES strings stand for the structures. Values without a mark were called inactive. Results filed as inconclusive are left out. Active and inactive are the calls of the source. Unless noted, the call rests on the fitted dose curve; in most records, active means well fitted curve in the direction sought with a large enough effect in the repeat runs; inconclusive means weak or mixed curves; inactive means no such curve, though single readings can be large; an effect the other way counts as inactive or inconclusive.

Estrogen receptor beta (Homo sapiens), sequence (Q92731 whole entry, looked up): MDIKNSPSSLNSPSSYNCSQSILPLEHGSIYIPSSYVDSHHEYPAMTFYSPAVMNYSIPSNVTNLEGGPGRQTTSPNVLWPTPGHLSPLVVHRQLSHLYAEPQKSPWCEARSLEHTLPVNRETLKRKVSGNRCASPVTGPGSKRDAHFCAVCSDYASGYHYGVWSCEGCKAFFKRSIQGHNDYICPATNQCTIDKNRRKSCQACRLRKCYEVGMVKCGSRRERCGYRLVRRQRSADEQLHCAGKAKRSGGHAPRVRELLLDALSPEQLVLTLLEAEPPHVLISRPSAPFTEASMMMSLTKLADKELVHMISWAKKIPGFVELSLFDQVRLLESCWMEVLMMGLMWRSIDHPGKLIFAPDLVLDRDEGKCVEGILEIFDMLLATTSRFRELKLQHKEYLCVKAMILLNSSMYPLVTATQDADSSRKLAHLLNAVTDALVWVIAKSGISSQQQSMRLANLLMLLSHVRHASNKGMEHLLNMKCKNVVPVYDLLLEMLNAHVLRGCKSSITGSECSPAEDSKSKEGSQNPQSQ
Androgen receptor (Homo sapiens), sequence (P10275 whole entry, looked up): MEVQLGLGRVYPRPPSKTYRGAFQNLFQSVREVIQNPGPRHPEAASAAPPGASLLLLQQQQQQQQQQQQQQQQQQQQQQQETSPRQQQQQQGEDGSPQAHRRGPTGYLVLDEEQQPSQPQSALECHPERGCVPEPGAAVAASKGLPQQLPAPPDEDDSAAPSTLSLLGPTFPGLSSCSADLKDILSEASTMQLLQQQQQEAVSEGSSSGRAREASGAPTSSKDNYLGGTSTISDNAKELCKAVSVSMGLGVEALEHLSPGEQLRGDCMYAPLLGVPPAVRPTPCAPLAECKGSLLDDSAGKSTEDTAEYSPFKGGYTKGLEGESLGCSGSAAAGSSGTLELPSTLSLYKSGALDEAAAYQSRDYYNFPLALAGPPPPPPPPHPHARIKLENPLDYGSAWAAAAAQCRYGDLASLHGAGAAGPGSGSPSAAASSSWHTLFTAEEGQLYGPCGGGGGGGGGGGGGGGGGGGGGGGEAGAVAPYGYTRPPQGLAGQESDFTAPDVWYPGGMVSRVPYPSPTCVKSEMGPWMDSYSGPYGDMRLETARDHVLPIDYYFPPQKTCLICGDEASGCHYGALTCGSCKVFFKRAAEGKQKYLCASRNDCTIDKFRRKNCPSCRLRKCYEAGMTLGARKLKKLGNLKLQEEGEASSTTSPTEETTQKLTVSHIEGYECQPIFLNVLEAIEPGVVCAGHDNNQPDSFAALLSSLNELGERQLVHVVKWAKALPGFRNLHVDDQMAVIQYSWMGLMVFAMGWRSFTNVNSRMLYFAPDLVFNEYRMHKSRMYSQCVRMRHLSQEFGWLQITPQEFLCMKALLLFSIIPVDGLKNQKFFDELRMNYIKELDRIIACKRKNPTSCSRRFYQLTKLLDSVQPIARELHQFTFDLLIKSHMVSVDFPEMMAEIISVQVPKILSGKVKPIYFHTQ

For the compound `CCNC(=O)/C=C/c1cccc(Br)c1`, the outcome in assay [1], in assay [4], in [8] and in [9] was inactive. Moreover, the Potency result in assay [2], in [3], in [5], in assay [6] and in assay [7] was “inactive” in each case.
For `Oc1ccccc1Cc1ccccc1O`, the compound was called inactive in assay [1] and in [4]. Moreover, the Potency entry in [2], in [3] and in assay [7] was “inactive” throughout. Besides, in assay [5], the Potency was 30.6 µM (active).
On to `CCCCC(CC)CNC(=O)CC(C)OC(=O)CCC(=O)O` (configuration not stated), for which the call in [1], in [4], in assay [8] and in assay [9] was inactive. In addition, the Potency entry in assay [2], in assay [3], in assay [5], in [6] and in assay [7] was “inactive” throughout.
On to `Cn1c(=O)c2c(ncn2CC2OCCO2)n(C)c1=O`, for which the result in assay [1], in assay [4], in [8] and in assay [9] was inactive. Also, the Potency result in [2], in [3], in [5], in assay [6] and in [7] was “inactive” throughout.
Consider `C[C@H]1O[C@H](O[C@H]2[C@H](O)[C@@H](O)[C@@H](O[C@H]3[C@H](O)[C@@H](O)[C@H](O)O[C@@H]3CO)O[C@@H]2CO)[C@H](O)[C@@H](O)[C@@H]1N[C@H]1C=C(CO)[C@@H](O)[C@H](O)[C@H]1O`, for which the compound was classed as inactive in assay [1], in [4], in assay [10] and in [8]. Further, the Potency entry in [2], in assay [3], in assay [5] and in assay [7] was “inactive” throughout.
In the case of `COCCOCCOCCOC`, the outcome in [1], in [4] and in assay [8] was inactive. Moreover, the Potency result in assay [2], in assay [3], in [5], in [6] and in assay [7] was “inactive” each time.
In the case of `COc1cc(C=O)ccc1OC(=O)C(C)C`, the compound was classed as inactive in assay [1], in assay [4] and in [8]. The Potency result in assay [2], in assay [3], in [5] and in assay [7] was “inactive” each time.
As to `C[C@H](CCC(=O)NCC(=O)O)[C@H]1CC[C@H]2[C@@H]3[C@H](O)C[C@@H]4C[C@H](O)CC[C@]4(C)[C@H]3C[C@H](O)[C@]12C`, the result in assay [1], in [4] and in assay [8] was inactive. Besides, the Potency result in assay [2], in [3], in [5], in assay [6] and in [7] was “inactive” throughout.
As for `COC(OC)C(C)c1ccccc1` (configuration not stated), the compound was classed as inactive in assay [1], in assay [4], in assay [8] and in [9]. In addition, the Potency result in assay [2], in [3], in assay [5], in assay [6] and in assay [7] was “inactive” throughout.
Take `O=c1[nH]c(=O)c2ccccc2o1`: the outcome in [1], in assay [4], in [8] and in assay [9] was inactive. In addition, the Potency entry in [2], in assay [3], in assay [5], in assay [6] and in assay [7] was “inactive” throughout.
Turning to `Cc1ccccc1C(=O)N1CC/C(=N\OS(=O)(=O)O)c2ccc(Cl)cc21`, the call in [1], in assay [4] and in assay [8] was inactive. Also, the Potency entry in [2], in assay [3], in assay [5], in assay [6] and in assay [7] was “inactive” each time.
As for `O=C(O)/C=C/c1ccccc1`, the compound was classed as inactive in [1], in assay [4] and in [8]. For the same compound, the Potency result in assay [2], in assay [3], in [5] and in [7] was “inactive” in each case.
In the case of `CC(C)(C)NCCO`, the result in assay [1], in assay [4] and in assay [8] was inactive. Moreover, the Potency entry in assay [2], in assay [3], in assay [5], in [6] and in [7] was “inactive” in each case.
With `CCC(=O)OCCC(C)CCC=C(C)C` (configuration not stated), the call in [1], in assay [4], in [10] and in [8] was inactive. The Potency entry in assay [2], in assay [3], in assay [5] and in [7] was “inactive” in each case.
Take `CN[C@@H]1[C@@H](O)[C@@H](O[C@@H]2[C@H](O)[C@H](O[C@H]3OC(CN)=CC[C@H]3N)[C@@H](N)C[C@H]2N)OCC1(C)O` (some centres not stated): the compound was called inactive in assay [1] and in assay [4]. Further, the Potency entry in [2], in assay [3], in assay [5] and in assay [7] was “inactive” throughout.
Turning to `CC(=O)c1ccc(OCC(=O)N2CCCCC2)cc1`, the call in assay [1], in assay [4] and in assay [8] was inactive. The Potency entry in assay [2], in assay [3], in assay [5] and in assay [7] was “inactive” throughout.
As to `O=C(O)c1ccc(OCCN2CCCCC2)cc1`, the outcome in [1], in [4], in [8] and in assay [9] was inactive. The Potency entry in [2], in assay [3], in assay [5], in [6] and in [7] was “inactive” throughout.
As for `CN(C)CCCNCCC#N`, the call in assay [1], in [4] and in [8] was inactive. Further, the Potency entry in assay [2], in [3], in [5], in assay [6] and in assay [7] was “inactive” each time.
For the compound `CC1(N)CCC(C(C)(C)N)CC1` (configuration not stated), the result in [1], in assay [4] and in assay [8] was inactive. For the same compound, the Potency result in assay [2], in [3], in assay [5], in assay [6] and in assay [7] was “inactive” each time.
For `Cc1nc(C)nc(N2C[C@@H](C)N(c3ccnc([C@@H](C)O)n3)[C@@H](C)C2)n1`, the compound was called inactive in assay [1] and in assay [4]. Also, the Potency entry in [2], in assay [3], in assay [5] and in [7] was “inactive” in each case.
In the case of `Cc1ccc(C(=O)C(=O)O)cc1C`, the compound was classed as inactive in assay [1], in assay [4] and in [8]. Besides, the Potency entry in assay [2], in [3], in assay [5] and in [7] was “inactive” each time.
For the compound `C[C@@H]1C[C@H]2[C@@H]3C[C@H](F)C4=CC(=O)C=C[C@]4(C)[C@@]3(F)[C@@H](O)C[C@]2(C)[C@@]1(O)C(=O)CO`, the call in [1], in assay [4] and in assay [8] was inactive. The Potency entry in assay [2], in assay [3], in [6] and in [7] was “inactive” in each case. Besides, the Potency in [5] is 0.668 µM (active).
With `CC(=O)OC(C)c1ccccc1` (configuration not stated), the compound was called inactive in [1], in assay [4] and in assay [8]. Further, the Potency result in assay [2], in assay [3], in assay [5], in assay [6] and in assay [7] was “inactive” each time.
Consider `CCCO`, for which the result in assay [1], in assay [4] and in assay [8] was inactive. In addition, the Potency result in assay [2], in assay [3], in assay [5], in assay [6] and in assay [7] was “inactive” in each case.
On to `CCCCCCCCCCCCCC(=O)OC`, for which the result in [1], in assay [4], in [8] and in assay [9] was inactive. For the same compound, the Potency entry in assay [2], in [3], in [5], in assay [6] and in assay [7] was “inactive” in each case.
Take `CCOC(=O)CC(CC(=O)OCC)(OC(C)=O)C(=O)OCC`: the outcome in [1], in assay [4], in [10] and in assay [8] was inactive. In addition, the Potency result in assay [2], in assay [3], in [5] and in assay [7] was “inactive” throughout.
With `CCCCC(C)C(=O)O` (configuration not stated), the result in assay [1], in [4], in [10] and in assay [8] was inactive. Also, the Potency entry in assay [2], in assay [3], in assay [5] and in [7] was “inactive” in each case.
Consider `CC(C)CCC(=O)CCC(C)C`, for which the compound was called inactive in assay [1], in assay [4] and in assay [8]. The Potency entry in [2], in [3], in [5], in assay [6] and in assay [7] was “inactive” throughout.
In the case of `CC(C)SCc1ccco1`, the result in assay [1], in assay [4] and in assay [8] was inactive. For the same compound, the Potency entry in [2], in [3], in [5], in [6] and in [7] was “inactive” throughout.
On to `COc1cc2c(Nc3ccc(Br)cc3F)ncnc2cc1OCC1CCN(C)CC1`, for which the result in assay [1], in assay [4] and in assay [8] was inactive. In addition, the Potency result in assay [2], in [3], in assay [5], in [6] and in assay [7] was “inactive” in each case.
